Records with an inconclusive call do not appear. A number with no mark means an inactive call. The source made the active and inactive calls. The call rests on the fitted dose curve; in most records, active means well fitted curve in the direction sought with a large enough effect; inconclusive means small, poorly fitted or top-dose-only effect, or another doubt; inactive means no such curve, though single readings can be large; an effect the other way counts as inactive or inconclusive. Where a SMILES comes first, the peptide text is derived from it.

This note sets out measurements from PubChem BioAssay (NCATS).

The target of test [1] is Calcium and integrin-binding protein 1 (Homo sapiens) (UniProt Q99828). Kind of test: Primary qHTS for Identification of Calcium Integrin Binding Protein 1 (CIB1) Competitor (AID 1508620).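 Further: GST tagged CIB1 binding a fluorescein labelled alphaIIb integrin peptide tracer; top concentration of the series differs between compounds.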 The following applies: CIB1-GST / FITC-alphaIIb peptide fluorescence polarization; series mostly up to 57.7 µM. Put shortly:
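CIB1-GST (1 uM final) and compound incubated 15 min at room temperature before adding FITC-alphaIIb peptide tracer (100 nM final). Competition for binding read by fluorescence polarization (ex 480, em 540) after another 15 min at room temperature.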
A general note: qHTS replaces the single test concentration by a dilution series.

Test [2] is described as follows: Primary qHTS for inhibitors of nuclear receptor binding SET domain protein 2 (NSD2) in an isogenic RCH-ACV NSD2 p.E1099K mutant (9B) (AID 1645876). Further: nearly all actives have a fitted effect of over 70% in size. The following applies: RCH-ACV NSD2 E1099K (9B) viability, CellTiter-Glo, 72 h; series mostly up to 44.9 µM.
Test [3] is described as follows: Primary qHTS for inhibitors of nuclear receptor binding SET domain protein 2 (NSD2) in an RCH-ACV wild type WT cells (2C) (AID 1645877). Further: nearly all actives have a fitted effect of over 70% in size. Conditions: RCH-ACV (leukaemia line) NSD2 WT (2C) viability, CellTiter-Glo, 72 h; series mostly up to 44.9 µM.
On the % scale 0 is the no-effect control and ±100 the full control effect.

Calcium and integrin-binding protein 1 (Homo sapiens), sequence (Q99828 whole entry, looked up): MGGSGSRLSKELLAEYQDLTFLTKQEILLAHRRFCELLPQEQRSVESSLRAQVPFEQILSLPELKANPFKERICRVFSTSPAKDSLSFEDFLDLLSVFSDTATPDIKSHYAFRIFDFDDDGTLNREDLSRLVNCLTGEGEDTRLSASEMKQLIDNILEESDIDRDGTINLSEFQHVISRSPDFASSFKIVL

In the case of `C[C@@H]1C[C@@H](O)[C@@]23CO[C@]2(CO)CCC[C@@H]3[C@@]12C[C@@H](c1ccoc1)OC2=O`, the Potency result in test [1], in test [2] and in test [3] was “inactive” throughout.
Regarding `CC1=C(CCC(C)O[C@@H]2O[C@H](CO)[C@@H](O)[C@H](O)[C@H]2O)C(C)(C)CC(O)C1` (some centres undefined), the Potency result in test [1], in test [2] and in test [3] was “inactive” each time.
With `C=C1CC[C@@]2(OC1)O[C@H]1CC3C4CC=C5C[C@@H](O[C@@H]6O[C@@H](C)[C@H](O)[C@@H](O)[C@H]6O)C[C@@H](O[C@@H]6O[C@H](C)[C@H](O)[C@H](O)[C@H]6O[C@@H]6O[C@@H](C)[C@H](O)[C@@H](O)[C@H]6O)[C@]5(C)C4CC[C@]3(C)[C@H]1[C@@H]2C` (some centres undefined), the Potency result in test [1] is “inactive”. Further, the activity change, negative = viability loss in test [2] is -22.3% [at 9.23 µM].
Take `COC(=O)C[C@H]1C(C)(C)[C@H](OC(=O)C(C)C)C2CC3=C4CC(=O)O[C@@H](c5ccoc5)[C@]4(C)CCC3[C@@]1(C)C2=O` (some centres undefined): the Potency result in test [1], in test [2] and in test [3] was “inactive” throughout.
Take `CCC(C)C(=O)O[C@H]1[C@@H](O[C@H]2O[C@H](CO)[C@@H](O)[C@H](O)[C@H]2O)O[C@H](CO)[C@@H](O)[C@@H]1O` (some centres undefined): the Potency result in test [1] and in test [2] was “inactive” throughout.
For `C[C@H](O)C(O)(C(=O)OCc1ccccc1NC(=O)CCC(N)C(=O)O)[C@H](C)O` (some centres undefined), the Potency result in test [1], in test [2] and in test [3] was “inactive” throughout.
`C/C=C/C=C/C(O)=C1/C(=O)[C@]2(C)C3/C(=C(O)/C=C/C=C/C)C(=O)C4(C)C1[C@]1(C)O[C@@]4(O)[C@@]3(C)O[C@@]12O`: the Potency entry in test [1] and in test [2] was “inactive” in each case.
With `C[C@@H]1CC[C@]2(C(=O)O[C@@H]3O[C@H](CO[C@@H]4O[C@H](CO)[C@@H](O)[C@H](O)[C@H]4O)[C@@H](O)[C@H](O)[C@H]3O)CC[C@]3(C)C(=CCC4[C@@]5(C)CC[C@H](O)[C@](C)(C(=O)O)C5CC[C@]43C)[C@@H]2[C@]1(C)O` (some centres undefined), the Potency result in test [1] is “inactive”. Besides, the activity change, negative = viability loss in test [2] is -2.63% [at 9.23 µM]. In addition, the activity change, negative = cell killing in test [3] was -8.35% [at 9.23 µM].
In the case of `COc1ccc(C(=O)OC2C3C=COC(OC4OC(CO)C(O)C(O)C4O)C3C3(CO)OC23)cc1OC` (centres undefined), the Potency result in test [1], in test [2] and in test [3] was “inactive” throughout.
`CC(C)CC[C@@H](O)[C@](C)(O)[C@H]1CC[C@@]2(O)C3=CC(=O)[C@@H]4C[C@@H](O)[C@@H](O)C[C@]4(C)[C@H]3CC[C@]12C`: the Potency entry in test [1] and in test [2] was “inactive” throughout.
`CC1C(=O)OCC2=CC[N+]3([O-])CCC(OC(=O)C(C)(O)C1(C)O)C23` (centres undefined): the Potency entry in test [1], in test [2] and in test [3] was “inactive” throughout.
With `C=C1CC[C@@]2(OC1)O[C@H]1CC3[C@@H]4CC=C5C[C@@H](O)C[C@@H](O[C@@H]6OC[C@H](O)[C@H](O)[C@H]6O[C@@H]6O[C@@H](C)[C@H](O)[C@@H](O)[C@H]6O)[C@]5(C)C4CC[C@]3(C)[C@H]1[C@@H]2C` (some centres undefined), the Potency result in test [1] and in test [2] was “inactive” each time.
In the case of `CC1C(O)C(O)C2C(C(=O)OCCc3ccc(O)cc3)=COC(O[C@@H]3O[C@H](CO)[C@@H](O)[C@H](O)[C@H]3O)C12` (some centres undefined), the Potency entry in test [1], in test [2] and in test [3] was “inactive” each time.
Consider `CC1CCC2(C(=O)OC3OC(CO)C(O)C(O)C3O)CCC3(C)C(=CCC4C5(C)CCC(O)C(C)(CO)C5CCC43C)C2C1(C)O` (centres undefined), for which the Potency entry in test [1], in test [2] and in test [3] was “inactive” in each case.
Turning to `CC(C)C1NC(=O)C(CC2(O)c3ccccc3N3C(=O)C(Cc4ccccc4)NC32)NC1=O` (centres undefined), the Potency result in test [1], in test [2] and in test [3] was “inactive” throughout.
Take `COC(=O)C1=CO[C@@H](O[C@@H]2O[C@H](CO)[C@@H](O)[C@H](O)[C@H]2O)[C@H]2[C@@H]1[C@H](O)C[C@]2(C)O`: the Potency result in test [1], in test [2] and in test [3] was “inactive” throughout.
Take `C=C1C[C@H](O)[C@@H](O)[C@@]2(C)C1[C@@H](O)[C@H]1OC(=O)C3[C@@H](C)[C@@H](O)[C@H](O)C2[C@]31C` (some centres undefined): the Potency result in test [1], in test [2] and in test [3] was “inactive” in each case.
With `C=C1CC/C=C(/C(=O)O)CCC2C1CC2(C)C` (centres undefined), the Potency entry in test [1], in test [2] and in test [3] was “inactive” in each case.
As to `CSCC[C@H](NC(=O)[C@H](CO)NC(=O)[C@H](CCC(=O)O)NC(C)=O)C(=O)N[C@H](C=O)CC(=O)O` (Ac-ESMD-aldehyde), the Potency entry in test [1] was “inactive”. Besides, the activity change, negative = viability loss in test [2] was -10.4% [at 9.23 µM]. Also, the activity change, negative = cell killing in test [3] is -15.7% [at 9.23 µM].
In the case of `CC[C@@H]1[C@H]2CCCCN3C(=O)C[C@H]([C@@H]4[C@H]1OC(=O)[C@H]4C)[C@@H]23`, the Potency entry in test [1] and in test [2] was “inactive” in each case.
Turning to `COc1c(C)c(OCC=C(C)C)cc2c1COC2=O`, the Potency result in test [1] and in test [2] was “inactive” in each case.
In the case of `CC1=C(CO)CC(C(C)C2CCC3C4CC=C5CC(OC6OC(COC7OC(CO)C(O)C(O)C7O)C(O)C(O)C6O)CC(O)C5(C)C4CCC23C)OC1=O` (centres undefined), the Potency result in test [1], in test [2] and in test [3] was “inactive” throughout.
